According to PubChem BioAssay (NCATS):
Records with an inconclusive call do not appear. Entries that show only a call come without a potency. The source made the active and inactive calls. The call rests on the fitted dose curve; in most records, active means well fitted inhibition curve with a large enough effect; inconclusive means small, poorly fitted or top-dose-only effect; inactive means flat fitted curve, though single readings scatter.

tested on: Zika virus NS2B-NS3 protease; assay: Primary screen GU AMC qHTS for Zika virus inhibitors (AID 1347154); details: Zika NS2B-NS3 unlinked protease, AMC fluorogenic substrate; series mostly up to 54.1 µM; further: nearly all actives have a fitted effect of over 70% in size
Method in brief: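 Fluorogenic AMC-substrate cleavage by noncovalent NS2B-NS3 protease complex (25 nM, pH 8.0 Tris buffer with Tween 20) followed for 15 minutes at room temperature (~20% conversion). Percent inhibition from ex340/em450 signal change, fitted by 4-parameter Hill equation.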
Potency means the concentration at half of the fitted maximal effect.

| SMILES | Potency |
| --- | --- |
| OCc1ccccn1 | inactive |
| NS(=O)(=O)c1cc2c(cc1Cl)NC(CC1CCCC1)NS2(=O)=O (centres undefined) | inactive |
| Cc1cccc(C)c1NC(=O)CN1CCCCCC1 | inactive |
| COc1cc(C)nc(-n2nc(C)cc2OC)n1 | inactive |
| COc1cc(O)c(C(=O)c2ccccc2)cc1S(=O)(=O)O | inactive |
| O=S(=O)(O)c1ccc(O)cc1 | inactive |
| N#C/C(=C1\SCC(c2ccccc2Cl)S1)n1ccnc1 (centres undefined) | inactive |
| CN(C)CCOC(c1ccc(Cl)cc1)c1ccccn1 (centres undefined) | inactive |
| O=C(CN1CCN(Cc2ccc3c(c2)OCO3)CC1)N1c2ccccc2Sc2ccccc21 | inactive |
| O=C(Nc1cccc(C2=NCCN2)c1)Nc1cccc(C2=NCCN2)c1 | inactive |
| NCCNc1cccc2ccccc12 | 14.4 µM (active) |
| C/C=C/C=N/NC(=O)c1ccncc1 | inactive |
| CCN(CC)CCOC(=O)C1(c2ccccc2)CCCC1 | inactive |
| N[C@H](C(=O)O)[C@@H](O)c1ccc(O)c(O)c1 | 12.8 µM (active) |
| CN(C)CCOC(=O)C(c1ccccc1)C1(O)CCCC1 (centres undefined) | inactive |
| CCCCCN=C(N)N/N=C/c1c[nH]c2ccc(OC)cc12 | inactive |
| CC[N+](C)(CC)CCOC(=O)C(O)(c1ccccc1)C1CCCCC1 (centres undefined) | inactive |
| COc1cc(NS(=O)(=O)c2ccc(N)cc2)ncn1 | inactive |
| CCOC(=O)[C@H](CCc1ccccc1)N[C@@H](C)C(=O)N1[C@H](C(=O)O)C[C@@H]2CCC[C@@H]21 | inactive |
| CCCCNc1ccc(C(=O)OCCOCCOCCOCCOCCOCCOCCOCCOCCOC)cc1 | inactive |

| SMILES | Potency |
| --- | --- |
| O=C(O)CCC(=O)Nc1ccc(S(=O)(=O)Nc2nccs2)cc1 | inactive |
| CC(=O)O[C@H]1C[C@@H]2CC[C@@H]3[C@H](CC[C@@]4(C)[C@H]3C[C@H]([N+]3(C)CCCCC3)[C@@H]4OC(C)=O)[C@@]2(C)C[C@@H]1N1CCCCC1 | inactive |
| CCc1oc2ccccc2c1C(=O)c1cc(I)c(O)c(I)c1 | 28.7 µM (active) |
| CC(C)Cc1ccc(CC(=O)O)cc1 | inactive |
| NS(=O)(=O)Cc1noc2ccccc12 | inactive |
| CN1CCC[C@@H]1CCO[C@](C)(c1ccccc1)c1ccc(Cl)cc1 | inactive |
| CCCN(CCC)S(=O)(=O)c1ccc(C(=O)O)cc1 | inactive |
| CCC1Nc2cc(Cl)c(S(N)(=O)=O)cc2S(=O)(=O)N1 (centres undefined) | inactive |
| O=C(O)CCNC(=O)c1ccccc1 | inactive |
| CCCCCCCCCCCCCC(=O)OC(C)C | inactive |
| COc1ccc(C(Cl)=C(c2ccc(OC)cc2)c2ccc(OC)cc2)cc1 | inactive |
| COc1cc(C(=O)N2CCCCCCC2)cc(OC)c1OC | inactive |
| CC(C(=O)O)c1cccc(Oc2ccccc2)c1 (centres undefined) | inactive |
| CCN(CC)CCNC(=O)COc1ccc(OC)cc1 | inactive |
| Oc1ccccc1C=NCc1ccccc1 | inactive |
| O=C(c1ccc(F)cc1)C1CCN(CCn2c(=S)[nH]c3ccccc3c2=O)CC1 | inactive |
| CC(C)(Cc1c[nH]c2ccccc12)NCC(O)COc1ccccc1C#N (centres undefined) | inactive |
| O=C1C(O)=C(O)C(=O)C(O)=C1O | inactive |
| CC(C)(C)NC[C@H](O)COc1cccc2c1CCCC2=O | inactive |
